# Records with an inconclusive call do not appear. Values without a mark were called inactive. The source made the active and inactive calls. Calls follow the shape of the dose curve; as a rule, active = well fitted curve in the direction sought with a large enough effect in the signal ratio in the repeat runs (not every such curve was filed as active); inconclusive = weak or mixed curves, or effect the other way; inactive = no such curve, though single readings can be large or run the other way; the % refers to the signal ratio.
# Target: Estrogen receptor (Homo sapiens) (UniProt P03372)
# Sequence (P03372 whole entry, looked up): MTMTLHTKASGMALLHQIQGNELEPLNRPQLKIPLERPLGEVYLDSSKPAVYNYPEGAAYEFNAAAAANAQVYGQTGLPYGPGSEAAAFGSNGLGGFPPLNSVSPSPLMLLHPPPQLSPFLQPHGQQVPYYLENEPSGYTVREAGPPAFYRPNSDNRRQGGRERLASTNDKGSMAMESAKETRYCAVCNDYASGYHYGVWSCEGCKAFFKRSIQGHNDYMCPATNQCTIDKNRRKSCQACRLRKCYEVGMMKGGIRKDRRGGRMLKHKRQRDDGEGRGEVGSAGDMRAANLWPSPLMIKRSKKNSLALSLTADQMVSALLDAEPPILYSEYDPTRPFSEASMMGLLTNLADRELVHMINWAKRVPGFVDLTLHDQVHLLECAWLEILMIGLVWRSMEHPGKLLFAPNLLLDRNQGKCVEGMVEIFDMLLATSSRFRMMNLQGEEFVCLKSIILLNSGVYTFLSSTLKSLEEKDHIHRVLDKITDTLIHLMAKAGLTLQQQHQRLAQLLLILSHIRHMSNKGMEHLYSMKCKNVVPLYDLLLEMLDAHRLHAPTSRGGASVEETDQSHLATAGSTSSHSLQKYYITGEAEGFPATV
# Test: qHTS assay to identify small molecule antagonists of the estrogen receptor alpha (ER-alpha) signaling pathway (AID 743069)
# Settings: HEK293 ER-alpha-UAS-bla, beta-lactamase ratio, antagonist mode; series mostly up to 69.4 µM; activity, negative = inhibition: at the top concentration
# Text: National Center for Advancing Translational Sciences [NCATS]
# NIH Chemical Genomics Center [NCGC]
# U.S. Environmental Protection Agency [EPA]
# National Institutes of Environmental Health Sciences [NIEHS]
# National Toxicology Program [NTP]
# U.S. Food and Drug Administration [FDA]
# Estrogen receptor (ER), a nuclear hormone receptor, plays an important role in development, metabolic homeostasis and reproduction. Two subtypes of ER, ER-alpha and ER-beta have similar expression patterns with some uniqueness in both types. Endocrine disrupting chemicals (EDCs) and their interactions with steroid hormone receptors like ER causes disruption of normal endocrine function. To identify the compounds that inhibit ER signaling, an ER-alpha-UAS-bla GripTiteTM cell line (Invitrogen, Carlsbad, CA, USA) containing a beta-lactamase reporter gene under the control of an Upstream Activator Sequence (UAS) stably integrated into HEK293 cells was used to screen the Tox21 10K compound library.
# Tox21 Assay Protocol Summary:
# ER-alpha-bla cells were cultured in assay medium containing 2% charcoal stripped FBS overnight in the culture flasks before the assay was performed. The cells were dispensed at 5,000 cells/5 uL of assay medium per well into black wall/clear-bottom 1536-well plates using a Multidrop Combi (ThermoFisher Scientific, Waltham, MA) dispenser. After the assay plates were incubated at a 37C and 5% CO2 for 4 hr, 23 nL of compounds dissolved in DMSO, positive controls or DMSO only was transferred to the assay plate by a Pintool station (Kalypsys, San Diego, CA), followed by addition of 1 uL of 17beta-estradiol in assay medium using a Flying Reagent Dispenser (Aurora Discovery, San Diego, CA). The plates were incubated at 37C and 5% CO2 for 18 hr. Then 1 uL of LiveBLAzerTM B/G FRET substrate was added using a Flying Reagent Dispenser, the plates were incubated at room temperature for 2 hours, and fluorescence intensity was measured by an Envision plate reader (PerkinElmer, Shelton, CT).
# % is scaled to controls: 0 for no effect and ±100 for the full control effect.
SMILES,"activity, negative = inhibition",Potency
Cc1ccc2c(C)cccc2c1,-3.78%,
CCCC[N+](CCCC)(CCCC)CCCC,6.55%,
Cc1nnc(-c2ccccc2)c(=O)n1N,-6.45%,
CCN(C(C)=O)c1cccc(-c2ccnc3c(C#N)cnn23)c1,-7.76%,
C[C@H](N)[C@H](O)c1ccc(O)c(O)c1,10.2%,
O=C([O-])c1ccccn1.O=C([O-])c1ccccn1.O=C([O-])c1ccccn1.[Cr+3],10.7%,
c1ccc2c(c1)sc1ccccc12,23.7%,
CCc1ccccc1N,5.63%,
Cc1cnc(C2=NC(C)(C(C)C)C(=O)N2)c(C(=O)O)c1 (stereo not given),-51.5%,
NNCCO,6.13%,
CN1C(=O)CN=C(c2ccccc2)c2cc([N+](=O)[O-])ccc21,-4.14%,
O=C=NC1CCCCC1,-3.67%,
O=S(=O)(Cl)Cl,-25.8%,
NC(=O)CF,-4.51%,
Oc1cccc(Cl)c1,4.85%,
Cc1cccc(C)c1NC1=NCCCS1,5.77%,
CCCCCCCCCCCCN(C)C,5.93%,
CN1CC[C@]23c4c5ccc(O)c4O[C@H]2[C@@H](O)CC[C@H]3[C@H]1C5,-7.61%,
C1CCNCC1,4.4% [at 79.1 µM],
C[N+]1(CCC(C(N)=O)(c2ccccc2)c2ccccc2)CCCCC1,7.71%,

SMILES,"activity, negative = inhibition",Potency
CC(C)C1(C)N=C(c2ncccc2C(=O)O)NC1=O (stereo not given),13.3%,
O=C1NC(=O)C(=O)C(=O)N1,17.9% [at 79.1 µM],
CCOP(=S)(S)OCC,-11.4% [at 79.1 µM],
Clc1ccccc1,-21.5%,
CCCSP(=S)(OCC)Oc1ccc(SC)cc1 (stereo not given),-10.7%,
CCCC(C)(COC(N)=O)COC(=O)NC(C)C (stereo not given),,inactive
C=C(C)C(=O)OCCCCOC(=O)C(=C)C,15.7%,
CCC1(CC)C(=O)NC(=O)NC1=O,-6.43%,
COc1cc(C[C@@H](C)N)c(OC)cc1Br,28.3% [at 79.1 µM],
COC1CC(=C(c2cccs2)c2cccs2)C[N+](C)(C)C1 (stereo not given),-10.1%,
CC(C)(C)N(NC(=O)c1ccc(Cl)cc1)C(=O)c1ccccc1,23%,
O=[N+]([O-])O[C@H]1CO[C@H]2[C@@H]1OC[C@H]2O[N+](=O)[O-],-6.34%,
c1ccc2sc(SNC3CCCCC3)nc2c1,,inactive
OCCSSCCO,-5.77%,
C=C(Cl)Cl,-6.12% [at 79.1 µM],
NP(N)(=O)NC(=O)c1ccc(F)cc1,-15.1%,
CN(C)C(=O)Nc1cccc(OC(=O)NC(C)(C)C)c1,-12.1%,
Clc1ccc2ccccc2c1,-11.1% [at 79.1 µM],
CCCC[N+]1(C)[C@@H]2CC(OC(=O)[C@H](CO)c3ccccc3)C[C@H]1[C@@H]1O[C@@H]12 (stereo not given in full),-0.561%,
CN(C1CCCCC1)C1CCCCC1,-19%,
